Measurements: PubChem BioAssay (NCATS)
Inconclusive results are not listed. The source made the active and inactive calls. Unless noted, calls come from the whole dose curve; as a rule, active = well fitted curve in either direction with a large enough effect (not every such curve was filed as active); inconclusive = small, poorly fitted or top-dose-only effect, or another doubt; inactive = flat fitted curve, though single readings scatter.

How the values were obtained:
[1] = AP1 Signaling Pathway (AID 357);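 note: ME-180 reporter cells stimulated with EGF at its EC50 level; % is set by controls: 0 for no effect and ±100 for the full control effect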
In short: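 Read-out was the 460nm/530nm emission ratio (excitation 405nm) after CCF4 loading for 2.5 hours at room temperature. Cells carried an AP-1-driven beta-lactamase reporter, were stimulated with EC50 EGF plus compound for 5 hours, and AC50 values came from titrations.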

[2] = target: Cytochrome P450 1A2 (Homo sapiens) (UniProt P05177); assay: p450-cyp1a2 (AID 410; calls by dose curve; note: potency is the fitted concentration of half-maximal effect;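 for activity change, negative = inhibition: -100% = full effect of reference inhibitor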)
Chain of Cytochrome P450 1A2 (Homo sapiens) (P05177 whole entry, looked up): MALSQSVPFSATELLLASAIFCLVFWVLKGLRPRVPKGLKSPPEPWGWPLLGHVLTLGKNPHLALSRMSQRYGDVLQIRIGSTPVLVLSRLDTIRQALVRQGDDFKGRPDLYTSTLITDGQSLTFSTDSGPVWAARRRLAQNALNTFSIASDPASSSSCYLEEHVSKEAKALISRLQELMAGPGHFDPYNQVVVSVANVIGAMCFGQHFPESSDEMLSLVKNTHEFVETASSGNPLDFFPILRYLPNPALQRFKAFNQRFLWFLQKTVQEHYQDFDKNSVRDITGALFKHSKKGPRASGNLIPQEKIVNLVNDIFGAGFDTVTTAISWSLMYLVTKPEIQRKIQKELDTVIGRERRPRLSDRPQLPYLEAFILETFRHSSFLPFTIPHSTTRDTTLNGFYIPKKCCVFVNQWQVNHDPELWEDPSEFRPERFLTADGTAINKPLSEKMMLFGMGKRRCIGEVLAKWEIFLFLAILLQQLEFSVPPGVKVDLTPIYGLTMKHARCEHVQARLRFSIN
In short: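 20nM CYP1A2, 100uM Luciferin-ME (=Km), 100mM KPO4; cpd 10 min RT; +NADPH regen, 60 min RT; stop/detect 20 min; luminescence. Normalized to furafylline 57 uM = full inhibition.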

[3] = NFAT Signaling Pathway (AID 444); conditions: Jurkat NFAT-bla M1, carbachol, beta-lactamase ratio, 5 h; at 17.2 µM (top of the series) unless noted;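 note: carbachol stimulus at about its EC50 of 1 µM final; % is set by controls: 0 for no effect and ±100 for the full control effect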
In short: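 Read-out: CCF4 FRET ratio (460 nm/530 nm) after 1 h RT dye loading, used for %activity and AC50 from titration series. Cells: Jurkat NFAT-β-lactamase/M1 line, treated with compound plus 1 uM carbachol for 5 h, 37 °C.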

[4] = Stat Signaling Pathway (AID 446);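 note: ME-180 cervical cancer cells given 40 pM IL-6 alongside compound; SIE-controlled beta-lactamase reporter measured as 460/530 nm FRET emission ratio; % is set by controls: 0 for no effect and ±100 for the full control effect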
In short: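 FRET read-out (405 nm excitation, 460/530 nm emission) of a beta-lactamase reporter under a STAT-inducible element in ME-180 cervical carcinoma cells. Cells with compound receive 40 pM IL-6 for 5 h. Values are normalised to AC90 stimulation and AC90 JAK-inhibitor controls.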

[5] = target: Glucocorticoid receptor (Homo sapiens) (UniProt P04150); assay: GR-GFP Redistribution (AID 450;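 active = compounds whose dose series gives a full or clear partial fitted curve of increased nuclear translocation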; note: potency is the fitted concentration of half-maximal effect); conditions: U2OS GR-GFP nuclear translocation, laser cytometry, 2 h
Chain of Glucocorticoid receptor (Homo sapiens) (P04150 whole entry, looked up, the tested form may be a part): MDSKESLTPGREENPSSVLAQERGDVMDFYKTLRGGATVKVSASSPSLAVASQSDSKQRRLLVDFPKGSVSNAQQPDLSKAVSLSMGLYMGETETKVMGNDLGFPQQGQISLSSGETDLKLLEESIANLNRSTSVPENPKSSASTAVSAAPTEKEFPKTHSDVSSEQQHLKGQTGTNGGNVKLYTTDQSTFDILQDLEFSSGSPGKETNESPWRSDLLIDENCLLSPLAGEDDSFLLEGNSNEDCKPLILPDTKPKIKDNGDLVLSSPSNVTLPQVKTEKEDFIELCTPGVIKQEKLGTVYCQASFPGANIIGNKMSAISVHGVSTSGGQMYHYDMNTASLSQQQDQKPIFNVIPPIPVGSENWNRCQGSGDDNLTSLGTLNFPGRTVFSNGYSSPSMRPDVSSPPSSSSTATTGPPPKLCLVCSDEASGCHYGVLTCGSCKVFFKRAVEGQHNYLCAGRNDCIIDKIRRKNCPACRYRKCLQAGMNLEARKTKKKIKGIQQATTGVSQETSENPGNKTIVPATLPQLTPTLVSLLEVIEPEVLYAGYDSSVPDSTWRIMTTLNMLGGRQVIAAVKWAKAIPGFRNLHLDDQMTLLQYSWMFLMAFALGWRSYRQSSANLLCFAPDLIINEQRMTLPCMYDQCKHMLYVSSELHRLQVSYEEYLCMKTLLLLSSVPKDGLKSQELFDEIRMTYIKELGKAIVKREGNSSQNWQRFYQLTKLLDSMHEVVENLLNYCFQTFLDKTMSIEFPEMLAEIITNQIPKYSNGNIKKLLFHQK

[6] = target: Mitogen-activated protein kinase 10 (Mus musculus) (UniProt Q61831); assay: JNK3 AlphaScreen Assay (AID 530);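 note: kinase came from lysate of stimulated human HepG2 cells; signal reports phosphorylation of biotinylated GST-cJun 1-79 at Ser73 with 10 µM ATP; % is set by controls: 0 for no effect and ±100 for the full control effect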
In short: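 Kinase buffer: 20 mM Tris-HCl pH 7.6, 10 mM MgCl2, 1 mM DTT, 0.1 mM Na3VO4, 0.01% Tween-20; ATP 10 uM. Substrate biotin-GST-cJun(1-79), enzyme from activated HepG2 lysates. Detection by Ser73 phospho-antibody AlphaScreen.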

[7] = target: 3',5'-cyclic-AMP phosphodiesterase 4B (Homo sapiens) (UniProt Q07343); assay: qHTS Assay for Inhibitors of PDE-IV (AID 607; active = well fitted activation curve with a large enough effect in the main read-out, with a control signal flat, not every such curve was filed as active; note: % of control where 0% means no effect)
Chain of 3',5'-cyclic-AMP phosphodiesterase 4B (Homo sapiens) (Q07343 whole entry, looked up): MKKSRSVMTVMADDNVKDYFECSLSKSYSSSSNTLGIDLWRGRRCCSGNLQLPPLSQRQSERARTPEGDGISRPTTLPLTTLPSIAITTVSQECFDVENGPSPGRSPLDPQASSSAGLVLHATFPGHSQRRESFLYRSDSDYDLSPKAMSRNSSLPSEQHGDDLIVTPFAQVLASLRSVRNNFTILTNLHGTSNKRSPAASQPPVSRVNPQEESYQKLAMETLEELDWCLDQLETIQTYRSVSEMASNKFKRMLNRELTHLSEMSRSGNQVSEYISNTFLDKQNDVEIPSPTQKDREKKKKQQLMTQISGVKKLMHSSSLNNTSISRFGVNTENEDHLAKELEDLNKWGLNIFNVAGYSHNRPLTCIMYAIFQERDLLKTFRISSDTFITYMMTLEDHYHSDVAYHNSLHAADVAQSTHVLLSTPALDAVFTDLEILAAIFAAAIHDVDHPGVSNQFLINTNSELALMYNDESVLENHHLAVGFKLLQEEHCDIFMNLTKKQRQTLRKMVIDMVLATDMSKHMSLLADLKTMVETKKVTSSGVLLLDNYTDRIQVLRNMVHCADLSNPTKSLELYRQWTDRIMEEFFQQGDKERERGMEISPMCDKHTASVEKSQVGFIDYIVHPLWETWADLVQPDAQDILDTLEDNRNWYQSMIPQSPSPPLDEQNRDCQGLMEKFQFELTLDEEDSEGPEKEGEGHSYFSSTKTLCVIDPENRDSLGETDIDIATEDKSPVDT
In short: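 Cell-based read-out of cAMP via a modified cyclic nucleotide-gated channel and membrane potential dye (535/590 nm) in HEK293 cells expressing PDE4 endogenously. Compounds tested up to 22.9 uM final; 100 uM RO 20-1724 reference.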

[8] = qHTS Assay for Lipid Storage Modulators (AID 1519; calls by dose curve); conditions: Drosophila S3 cells, BODIPY lipid droplet/cell ratio, laser cytometry, cells loaded with oleic acid
In short: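 Cells seeded at 5,000 per well were treated with compounds over a concentration series and loaded with oleic acid (400 uM, as added). Lipid droplet fluorescence (488 nm excitation, 500-530 nm channel) was read by laser-scanning cytometry and normalized to 20 uM Triacsin C.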

[9] = target: Ubiquitin carboxyl-terminal hydrolase 1 (Homo sapiens) (UniProt O94782); assay: Inhibitors of USP1/UAF1: Pilot qHTS (AID 504865; active = well fitted curve in the direction sought with a large enough effect; an effect the other way counts as inactive or inconclusive;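 note: rhodamine fluorescence freed from ubiquitin-rhodamine substrate followed over time; top concentration of the series differs between compounds; % is set by controls: 0 for no effect and ±100 for the full control effect; nearly all actives have a fitted effect of over 35% in size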)
Chain of Ubiquitin carboxyl-terminal hydrolase 1 (Homo sapiens) (O94782 whole entry, looked up): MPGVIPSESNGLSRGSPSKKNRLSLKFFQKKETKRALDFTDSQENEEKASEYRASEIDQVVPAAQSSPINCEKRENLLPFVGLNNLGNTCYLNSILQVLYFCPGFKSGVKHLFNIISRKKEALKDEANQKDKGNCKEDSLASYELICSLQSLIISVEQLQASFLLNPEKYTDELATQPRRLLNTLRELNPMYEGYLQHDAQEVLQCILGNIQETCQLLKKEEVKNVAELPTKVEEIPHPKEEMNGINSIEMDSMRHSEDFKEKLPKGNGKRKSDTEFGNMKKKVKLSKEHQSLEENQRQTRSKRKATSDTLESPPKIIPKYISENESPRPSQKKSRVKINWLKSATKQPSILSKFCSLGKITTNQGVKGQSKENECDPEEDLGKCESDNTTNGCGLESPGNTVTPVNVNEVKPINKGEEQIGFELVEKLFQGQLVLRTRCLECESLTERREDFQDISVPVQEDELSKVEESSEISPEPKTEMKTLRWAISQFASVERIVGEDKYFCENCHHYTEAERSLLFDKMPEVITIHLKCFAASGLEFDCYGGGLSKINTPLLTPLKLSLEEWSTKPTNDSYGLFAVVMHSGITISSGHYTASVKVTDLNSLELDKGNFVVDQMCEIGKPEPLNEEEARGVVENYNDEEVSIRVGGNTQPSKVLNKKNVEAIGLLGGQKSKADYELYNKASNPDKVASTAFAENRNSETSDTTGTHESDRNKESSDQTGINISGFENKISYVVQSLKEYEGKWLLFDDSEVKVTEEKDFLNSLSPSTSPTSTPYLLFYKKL
In short: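 Kinetic fluorescence assay: 1nM USP1/UAF1, 15 min compound preincubation, then 150nM Ub-Rho; 480/540 nm.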

[10] = target: Glucocorticoid receptor (Homo sapiens) (UniProt P04150); assay: GR-EFC Redistribution (AID 451; calls by dose curve; note: potency is the fitted concentration of half-maximal effect); conditions: CHO-K1 GR-EFC translocation, beta-gal luminescence, 2 h
In short: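 Translocation of GR-ED fusion to nuclear EA restores b-gal, read by luminescence after 1 h room-temperature detection. Engineered CHO-K1 biosensor cells, 1,000/well, exposed 2 h at 37 C to titrations up to 46 uM final.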

[11] = target: Luciferin 4-monooxygenase (Photinus pyralis) (UniProt P08659); assay: Biochemical firefly luciferase enzyme assay for NPC (AID 624030; active = well fitted curve in the direction sought with a large enough effect; an effect the other way counts as inactive or inconclusive;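 note: purified P. pyralis luciferase at 10 nM with luciferin and ATP substrate; 0% = DMSO and -100% = full luciferase inhibition by PTC124 control; nearly all actives have a fitted effect of over 70% in size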)
Chain of Luciferin 4-monooxygenase (Photinus pyralis) (P08659 whole entry, looked up): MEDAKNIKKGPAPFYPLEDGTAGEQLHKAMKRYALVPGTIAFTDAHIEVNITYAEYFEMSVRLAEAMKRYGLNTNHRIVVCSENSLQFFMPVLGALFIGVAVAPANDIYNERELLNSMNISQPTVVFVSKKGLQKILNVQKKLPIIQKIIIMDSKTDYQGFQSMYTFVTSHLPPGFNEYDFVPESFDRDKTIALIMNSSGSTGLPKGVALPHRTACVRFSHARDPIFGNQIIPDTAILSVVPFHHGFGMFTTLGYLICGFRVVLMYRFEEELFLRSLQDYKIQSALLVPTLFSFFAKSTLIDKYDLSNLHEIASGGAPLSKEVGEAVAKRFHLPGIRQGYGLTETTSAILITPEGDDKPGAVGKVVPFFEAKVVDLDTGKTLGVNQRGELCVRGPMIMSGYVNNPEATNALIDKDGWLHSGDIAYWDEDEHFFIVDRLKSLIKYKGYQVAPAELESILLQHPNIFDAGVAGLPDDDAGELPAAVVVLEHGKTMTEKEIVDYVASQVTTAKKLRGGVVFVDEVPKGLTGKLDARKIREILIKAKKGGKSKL
In short: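 Direct inhibition of firefly luciferase enzyme (10 nM final, 50 mM Tris Acetate) assessed by luminescence within 5 minutes. Percent activity scaled between DMSO and PTC124 positive control, with concentration-effect curves classified by fit quality and response.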

[12] = S16 Schwann cell viability assay (CellTiter-Glo assay) (AID 624031; active = well fitted curve in the direction sought with a large enough effect; an effect the other way counts as inactive or inconclusive;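 note: cellular ATP luminescence as a viability measure; plate controls were DMSO-treated cells for no effect and cell-free wells for full effect; nearly all actives have a fitted effect of over 70% in size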)
In short: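 Native S16 rat Schwann cells, 500-750 cells/well in DMEM with 10% FBS, dosed with compound after overnight culture and incubated 24h at 37 degree Celsius/5% CO2. Viability by CellTiter-Glo luminescence; % activity normalized to no-cell wells and DMSO-treated cells.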

[13] = S16 Schwann cell PMP22 intronic element beta-lactamase assay (AID 624044; calls by dose curve;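 note: 0% = DMSO and -100% = potassium clavulanate positive control; nearly all actives have a fitted effect of over 15% in size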)
In short: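 Beta-lactamase reporter under a PMP22 intronic regulatory element in stable S16 rat Schwann cells; 24 h compound exposure. 460 nm blue signal normalized between DMSO (0%) and potassium clavulanate, with 535 nm FRET tracking viability; curves classed by r2 and response.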

[14] = qHTS profiling for inhibitors of Plasmodium falciparum proliferation (AID 504749; active = well fitted curve in the direction sought with a large enough effect; an effect the other way counts as inactive or inconclusive;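 note: 0% = DMSO vehicle and full inhibition = artemisinin control; nearly all actives have a fitted effect of over 60% in size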); conditions: P. falciparum in erythrocytes, SYBR Green DNA, 72 h, at 12.8 µM (top of the series)
In short: (§1)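 In a 72 h erythrocytic culture (37 C, humidified, 5% CO2) at 2.5% hematocrit and 0.3% starting parasitemia, compounds were tested; SYBR Green I in detergent lysis buffer stained parasite DNA overnight.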

C2A = assay: as above; conditions: P. falciparum in erythrocytes, SYBR Green DNA, 72 h; series mostly up to 12.8 µM
In short: as §1

CP217 = assay: as above; conditions: P. falciparum in erythrocytes, SYBR Green DNA, 72 h; series mostly up to 12.8 µM
In short: as §1

CP250 = assay: as above; conditions: P. falciparum in erythrocytes, SYBR Green DNA, 72 h; series mostly up to 12.8 µM
In short: as §1

FAB9 = assay: as above; conditions: P. falciparum in erythrocytes, SYBR Green DNA, 72 h; series mostly up to 12.8 µM
In short: as §1

JCK = assay: as above; conditions: P. falciparum in erythrocytes, SYBR Green DNA, 72 h; series mostly up to 12.8 µM
In short: as §1

SC27B = assay: as above; conditions: P. falciparum in erythrocytes, SYBR Green DNA, 72 h; series mostly up to 12.8 µM
In short: as §1

[15] = measured here: cell count channel max response
[16] = measured here: lipid channel max response

COc1cc2c(cc1OC)-c1cc3ccc(OC)c(OC)c3c[n+]1CC2
inactive: outcome [1] | Potency [2] | activity change, negative = inhibition [3] -18.1% | outcome [4] | Potency [5] > 20.6 µM | Potency [6] | outcome [7] | activity change, negative = inhibition ([8]; at 25.7 µM (top of the series)) 1.8% | Potency [9]
-8.72%: max response [8, 15]
-7.96%: max response [8, 16]

CCC(=O)O[C@@]1(C(=O)CCl)[C@@H](C)C[C@@H]2[C@H]3CCC4=CC(=O)C=C[C@@]4(C)[C@]3(F)[C@@H](O)C[C@@]21C
-15.8%: max response [8, 16]
inactive: outcome [1] | Potency [2] | activity change, negative = inhibition [3] -1.76% | outcome [4] | Potency [6] | outcome [7] | activity change, negative = inhibition ([8]; at 25.7 µM (top of the series)) -3.93%
-18.1%: max response [8, 15]
active: Potency [5] 0.000621 µM | Potency [10] < 5.9e-06 µM

CC(C)(N=NC(C)(C)C(=N)N)C(=N)N
inactive: outcome [1] | Potency [2] | activity change, negative = inhibition [3] 3.21% [at 7.69 µM] | outcome [4] | Potency [5] > 46 µM | outcome [7] | activity change, negative = inhibition ([8]; at 57.5 µM (top of the series)) 6.18% | Potency [9]
-8.52%: max response [8, 15]
0.846%: max response [8, 16]

C[C@H](CCC(=O)NCC(=O)O)[C@H]1CC[C@H]2[C@H]3[C@@H](C[C@@H](O)[C@]12C)[C@]1(C)CC[C@H](O)C[C@@H]1C[C@@H]3O
inactive: outcome [1] | Potency [2] | activity change, negative = inhibition [3] 15.3% | outcome [4] | Potency [5] > 20.6 µM | Potency [6] | outcome [7] | activity change, negative = inhibition ([8]; at 25.7 µM (top of the series)) 0.864% | Potency [9]
-0.773%: max response [8, 16]
-1.04%: max response [8, 15]

C[N+]1(C)C[C@@H](O)C[C@@H]1C(=O)[O-]
-3.42%: max response [8, 16]
-1.48%: max response [8, 15]
inactive: outcome [1] | Potency [2] | activity change, negative = inhibition [3] -11.1% | outcome [4] | Potency [10] > 20.6 µM | Potency [6] | outcome [7] | activity change, negative = inhibition ([8]; at 25.7 µM (top of the series)) -1.53% | Potency [9]

Cc1onc(-c2c(Cl)cccc2Cl)c1C(=O)N[C@H]1C(=O)N2[C@H]1SC(C)(C)[C@H]2C(=O)O
inactive: outcome [1] | Potency [2] | activity change, negative = inhibition [3] -5.49% | Potency [5] > 20.6 µM | Potency [10] > 20.6 µM | Potency [6] | outcome [7] | activity change, negative = inhibition ([8]; at 25.7 µM (top of the series)) -2.5% | Potency [9]
-2.7%: max response [8, 15]
-4.28%: max response [8, 16]

COCC(=O)Nc1c(I)c(C(=O)NC[C@@H](O)CO)c(I)c(C(=O)N(C)C[C@@H](O)CO)c1I
inactive: outcome [1] | Potency [2] | activity change, negative = inhibition [3] 3.09% | outcome [4] | outcome [7] | activity change, negative = inhibition ([8]; at 25.7 µM (top of the series)) -0.947% | Potency [11] | outcome [12] | Potency [13] | activity, negative = inhibition ([14]; parasite line A) -0.503% | activity, negative = inhibition ([14]; parasite line B) -0.0954% | Potency (C2A) | Potency (CP217) | Potency (CP250) | Potency (FAB9) | Potency (JCK) | Potency (SC27B)
-9.01%: max response [8, 16]
-5.27%: max response [8, 15]

O=C(/C=C\C=C/c1ccc2c(c1)OCO2)N1CCCCC1
active: Potency [2] 3.16 µM
inactive: outcome [1] | activity change, negative = inhibition [3] -3.46% | outcome [4] | Potency [6] | activity change, negative = inhibition ([8]; at 25.7 µM (top of the series)) 2%
-1.9%: max response [8, 15]
1.28%: max response [8, 16]

Nc1ccn([C@@H]2CC[C@H](CO)O2)c(=O)n1
-6.51%: max response [8, 16]
inactive: outcome [1] | Potency [2] | activity change, negative = inhibition [3] -7.49% | outcome [4] | Potency [6] | outcome [7] | activity change, negative = inhibition ([8]; at 25.7 µM (top of the series)) -3.47%
-4.3%: max response [8, 15]

CNC[C@H](O)[C@H](O)[C@H](O)[C@H](O)CO
-14.3%: max response [8, 16]
inactive: outcome [1] | Potency [2] | activity change, negative = inhibition [3] 3.99% | outcome [4] | Potency [6] | outcome [7] | activity change, negative = inhibition ([8]; at 25.7 µM (top of the series)) -1.7%
-11%: max response [8, 15]

CC(=O)OCC(=O)[C@@]1(O)CC[C@@H]2[C@H]3CCC4=CC(=O)CC[C@]4(C)[C@]3(F)[C@@H](O)C[C@@]21C
9.04%: max response [8, 15]
inactive: outcome [1] | Potency [2] | activity change, negative = inhibition [3] -9.54% | outcome [4] | Potency [6] | outcome [7] | activity change, negative = inhibition ([8]; at 25.7 µM (top of the series)) 0.165% | Potency [9]
9.02%: max response [8, 16]

CC[C@@H]1OC(=O)[C@H](C)[C@H](O[C@@H]2C[C@](C)(OC)[C@H](O)[C@H](C)O2)[C@H](C)[C@H](O[C@@H]2O[C@@H](C)C[C@@H](N(C)C)[C@@H]2O)[C@](C)(O)C[C@H](C)C(=NOCOCCOC)[C@H](C)[C@H](O)[C@]1(C)O
-2.35%: max response [8, 15]
inactive: outcome [1] | Potency [2] | activity change, negative = inhibition [3] -1.03% | outcome [4] | Potency [6] | outcome [7] | activity change, negative = inhibition ([8]; at 25.7 µM (top of the series)) 0.83% | Potency [11] | outcome [12] | Potency [13] | activity, negative = inhibition ([14]; parasite line B) -20.4% | Potency (C2A) | Potency (CP217) | Potency (CP250) | Potency (FAB9) | Potency (JCK) | Potency (SC27B)
-1.19%: max response [8, 16]

CC(=O)N(C[C@@H](O)CO)c1c(I)c(C(=O)NC[C@@H](O)CO)c(I)c(C(=O)NC[C@@H](O)CO)c1I
-16.6%: max response [8, 15]
-19.4%: max response [8, 16]
inactive: outcome [1] | Potency [2] | activity change, negative = inhibition [3] -8.29% | outcome [4] | Potency [6] | outcome [7] | activity change, negative = inhibition ([8]; at 25.7 µM (top of the series)) -2.6% | Potency [9]

C=CC1=C(C(=O)O)N2C(=O)[C@@H](NC(=O)/C(=N\OCC(=O)O)c3csc(N)n3)[C@@H]2SC1
inactive: outcome [1] | Potency [2] | activity change, negative = inhibition [3] -1.88% | outcome [4] | Potency [6] | outcome [7] | activity change, negative = inhibition ([8]; at 25.7 µM (top of the series)) 0.264% | Potency [9] | Potency [11] | outcome [12] | Potency [13] | activity, negative = inhibition ([14]; parasite line A) -8.61% | activity, negative = inhibition ([14]; parasite line B) -5.96% | Potency (C2A) | Potency (CP217) | Potency (CP250) | Potency (FAB9) | Potency (JCK) | Potency (SC27B)
6.88%: max response [8, 15]
9.17%: max response [8, 16]
